# Source: PubChem BioAssay
# Sampled rows, rich in hits. Any-hit rate of the full collection: about 21%.
# DT40 TDP1 no CPT: qHTS for Inhibitors of human tyrosyl-DNA phosphodiesterase 1 (TDP1): qHTS in cells in absence of CPT | Potency, µM (doses to about 46.2 µM), inactives show at the top dose activity change, negative = growth inhibition, usual class: inhibitors | hit rate 15% among 420,000 | DT40 Tdp1-/- hTDP1 cells, no CPT, ATP luminescence, 48 h | AID 686978, 2013; further: potency means the concentration at half of the fitted maximal effect; nearly all actives have a fitted effect of over 55% in size
#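 Chicken DT40 Tdp1-/- cells stably complemented with human TDP1 were seeded at 400 cells/well with DMSO in place of 20 nM camptothecin. After compound pinning, cells grew at least 48 hr at 37 °C; viability read by CellTiter-Glo luminescence.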
# RORg inh: qHTS for inhibitors of ROR gamma transcriptional activity; Drosophila S2 Gal4-RORgamma UAS-luciferase reporter, 20 h; hit rate 5.4% among 310,000; Nuclear receptor ROR-gamma (Mus musculus), P51450; Potency, µM (series often up to 53.6 µM), inactives show at the top dose activity change, negative = inhibition, usual class: inhibitors; further: potency means the concentration at half of the fitted maximal effect; nearly all actives have a fitted effect of over 60% in size
# Target sequence (P51450 whole entry, looked up, the tested form may be a part): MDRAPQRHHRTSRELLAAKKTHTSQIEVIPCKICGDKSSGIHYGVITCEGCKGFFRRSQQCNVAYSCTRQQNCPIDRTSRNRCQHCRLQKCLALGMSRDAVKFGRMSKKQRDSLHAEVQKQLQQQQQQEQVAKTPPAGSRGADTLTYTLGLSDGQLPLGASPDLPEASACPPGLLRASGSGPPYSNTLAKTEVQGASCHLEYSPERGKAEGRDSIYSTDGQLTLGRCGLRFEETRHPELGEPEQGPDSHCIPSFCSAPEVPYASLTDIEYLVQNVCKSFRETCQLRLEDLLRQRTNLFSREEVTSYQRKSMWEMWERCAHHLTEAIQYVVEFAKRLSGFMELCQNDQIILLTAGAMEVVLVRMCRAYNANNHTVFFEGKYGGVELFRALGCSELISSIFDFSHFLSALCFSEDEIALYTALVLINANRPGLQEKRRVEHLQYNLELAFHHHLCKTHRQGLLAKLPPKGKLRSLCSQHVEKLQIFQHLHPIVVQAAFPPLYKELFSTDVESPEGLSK
#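 Using a luciferase readout, inhibitors were identified by reduced reporter activity in Drosophila cells coexpressing a copper-inducible Gal4–ROR gamma fusion and UAS-driven Photinus luciferase, incubated 20 hr after 700 uM copper sulfate.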
# DT40 TDP1 CPT: qHTS for Inhibitors of human tyrosyl-DNA phosphodiesterase 1 (TDP1): qHTS in cells in presence of CPT; AID 686979, 2013; hit rate 12% among 420,000; chicken DT40 Tdp1-/-;hTDP1 cells + 20 nM CPT, ATP luminescence, 48 h; Potency, µM (top dose mostly 46.2 µM), for the others: top-dose activity change, negative = growth inhibition, usual class: inhibitors; further: potency means the concentration at half of the fitted maximal effect; nearly all actives have a fitted effect of over 55% in size
#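 Cell growth measured by CellTiter-Glo luminescence after a minimum 48 h, 37 C compound exposure with 20 nM CPT in Tdp1-knockout DT40 cells stably expressing hTDP1, seeded 400/well; qHTS titration format.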
# IL1B secr inh: qHTS for Inhibitors of Inflammasome Signaling: IL-1-beta AlphaLISA Primary Screen. THP-1 LPS/ATP IL-1B secretion, AlphaLISA, 16 h; hits give low values. activity change, % at 57.5 µM. hit rate 4.7% among 360,000. AID 743279, 2014; in the data active means activity change below about -50%; inconclusive means mostly about -30% to -49%
#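 Secreted IL-1B measured by AlphaLISA bead assay after 16 h compound exposure of THP-1 cells; compounds (final up to 57.5 uM) added 1 h before LPS (250 ng/mL) and ATP (1.25 mM) stimulation; lower signal means less secretion.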
# ELG1 DNA repair: qHTS screen for small molecules that inhibit ELG1-dependent DNA repair in human embryonic kidney (HEK293T) cells expressing luciferase-tagged ELG1; hit rate 2.3% among 330,000; AID 504467, 2011; Potency, µM (doses to about 46.1 µM), for the others: at the top dose activity change, negative = inhibition, actives largely listed as inhibitors; HEK293T ELG1-luciferase reporter, luminescence, 16 h; DNA damage induced by 5-fluorouridine; further: potency means the concentration at half of the fitted maximal effect; nearly all actives have a fitted effect of over 55% in size
#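 DMSO vehicle served as the neutral condition. Each well held 2,000 cells given 5-fluorouridine plus compound; after 16 hr at 37 °C/5% CO2, ONE-Glo was added and luciferase measured 30 min later.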
# VP16 counter: VP16 counterscreen qHTS for inhibitors of ROR gamma transcriptional activity. Drosophila S2 Gal4-VP16 UAS-luciferase, luminescence, 20 h. Potency, µM (series often up to 53.6 µM), without a hit: top-dose activity, negative = inhibition, usual class: inhibitors. hit rate 3.5% among 310,000. AID 2546, 2010;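 further: Gal4-VP16 expression switched on by copper sulfate through the metallothionein promoter; potency means the concentration at half of the fitted maximal effect; nearly all actives have a fitted effect of over 50% in size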
# The depositor's hits bear a star; ? = inconclusive; / = no result shown; ! = not active in a repeat; [ ] = another dose, or the depositor's remark. Unless noted, the call rests on the fitted dose curve; in most records, active means well fitted curve in the direction sought with a large enough effect; inconclusive means small, poorly fitted or top-dose-only effect, or another doubt; inactive means no such curve, though single readings can be large; an effect the other way counts as inactive or inconclusive. On the % scale 0 is the no-effect control and ±100 the full control effect.
SMILES,DT40 TDP1 no CPT,RORg inh,DT40 TDP1 CPT,IL1B secr inh,ELG1 DNA repair,VP16 counter
COc1ccc(/C=N/NC(=O)c2ccccc2OCc2ccccc2)c(OC)c1,18.4µM*,8.6%,?,-10.5,?,1.2%
O=C(NNC(=O)c1cc(S(=O)(=O)N2CCOCC2)ccc1Cl)c1ccc(F)cc1,-20.1%,/,-28.3%,19.2,/,/
O=C(Nc1sc2c(c1C(=O)NCc1ccccc1)CCCC2)c1cc(=O)c2ccccc2o1,?,/,-1.0%,/,/,/
CN1/C(=C\C(=O)CSc2nnc(N)s2)C(C)(C)c2ccccc21,20.6µM*,?,?,-6.9,-11.3%,-24.2%
CCc1nn(CC(=O)NCc2ccccc2)c(=O)c2cccn12,0.8%,/,-0.2%,/,/,/
O=C(CN1CCCC1c1cccs1)Nc1cccc(S(=O)(=O)N2CCCC2)c1 (stereo not given),?,/,14.6µM*,10.9,?,/
Cc1ccc(CNC(=O)C2CC(c3ccccc3F)=NO2)cc1 (stereo not given),16.4µM*,14.1%,?,60.5,10.7%,17.0%
CC(=O)NCCC(=O)Nc1cc(S(=O)(=O)Nc2ccc(Cl)cc2)ccc1N1CCCC1,?,33.0%,?,-1.9,-18.3%,-5.4%
CC(C)C(=O)N1c2nc(-c3ccco3)nn2C2(CCCCC2)[C@@H]2CCCC[C@@H]21,-11.6%,/,-22.1%,/,/,/
CCC(=O)c1ccc(OCC(=O)OCC(=O)c2cc(C)n(CC3CCCO3)c2C)cc1 (stereo not given),8.1%,/,2.3%,-2.5,7.3%,/
CNc1cncc(-c2cc(OC)c(OC)c(OC)c2)n1,?,/,?,-19.6,/,/
N#CC(c1ccc(F)cc1)c1ccc(C(=O)c2ccccc2)cc1 (stereo not given),?,-26.8%,?,-9.5,-15.4%,?
COc1ccc(OC)c(/C=N/NC(=O)CCN2CCN(C(c3ccccc3)c3ccccc3)CC2)c1,16.4µM*,10µM*,?,-3.8,?,?
Cc1ccc(S(=O)(=O)NC(C)(C)CSc2nnc(Nc3ccccc3)s2)cc1,?,?,23.1µM*,-7.5,23.1µM*,-6.6%
Clc1ccc(Nc2nc(N3CCOCC3)nc(N3CCOCC3)n2)cc1Cl,9.2µM*,9.9%,?,-28.2,1.64µM*,-4.4%
CC1CCCCN1CCCNC(=O)Cn1ncc2c3ccccc3n(Cc3ccccc3F)c2c1=O (stereo not given),18.4µM*,/,?,/,/,/
CCOc1cc(CNC(=O)c2ccccc2NC(=O)c2nsc3ccccc23)ccc1OC,18.4µM*,/,16.4µM*,/,/,/
Cc1cc(OCC(=O)Nc2ccncc2)c(C)cc1Br,-17.4%,?,?,-12.6,-13.4%,12.6µM*
CCOC(=O)C1CCCN(C(=O)Cc2ccc(C)cc2)C1 (stereo not given),18.4µM*,0.6%,?,6.3,12.9%,4.5%
Cc1nc2c(C(=O)NCCC(C)C)cnn2c(C)c1Cc1c(F)cccc1Cl,23.1µM*,/,20.6µM*,/,/,/
O=C(c1ccco1)N(Cc1cc2cc3c(cc2nc1N1CCOCC1)CCC3)CC1CCCO1 (stereo not given),1.3%,/,12.9%[9.04 µM],/,/,/
CCCCc1ccc(NC(=S)N2CCN(c3ccccn3)CC2)cc1,?,15.8µM*,15.3%,-15.5,-0.6%,?
CC(=O)Nc1ccc(S(=O)(=O)NC2CCCCCC2)cc1,?,8.7%,?,2.6,-1.2%,-11.5%
CCOc1ccc(NC(=O)CC2C(=O)N(c3ccc(OC)cc3)C(=O)N2CCc2cccs2)cc1 (stereo not given),?,30.6%,-22.0%,0.0,?,1.0%
O=C1c2cc(F)ccc2OC2(CCNCC2)C12CC(c1ccccc1)=NO2 (stereo not given),?,-36.1%,14.6µM*,-53.2*,21.1%,-18.1%
SMILES,DT40 TDP1 no CPT,RORg inh,DT40 TDP1 CPT,IL1B secr inh,ELG1 DNA repair,VP16 counter
Cc1ccc(CNC(=O)C2CC(c3cccc(F)c3)=NO2)cc1 (stereo not given),-11.6%,18.8%,0.0%,12.1,?,-12.3%
CCOC(=O)N/N=C1/C[C@@H](O)[C@@H](O)[C@@H]2[C@@H]3C(=O)N(CC)C(=O)[C@H]3CC[C@@H]12,/,3.1%[10 µM],/,/,/,-0.3%[10 µM]
COCCCNC(=O)c1ccccc1N(Cc1ccccc1)S(=O)(=O)c1ccccc1,?,2.1%,-14.5%,-0.3,-6.3%,1.3%
CCCCCc1ccc(C(=O)CCCC)c(=S)[nH]1,?,2.51µM*,-24.5%,-9.1,-10.2%,-23.3%
O=C(Nc1ccc(-c2cccc(F)c2)cc1)C1CCCN(Cc2ccccn2)C1 (stereo not given),23.1µM*,12.6µM*,20.6µM*,?,-14.5%,11.2µM*
CC(=O)Nc1sc(N/N=C\c2ccccc2Cl)nc1-c1cccs1,18.4µM*,-1.9%,16.4µM*,-2.9,?,-22.9%
CCN(CC)C(=O)Cn1c(=O)n(CCCC(=O)NCc2ccc3c(c2)OCO3)c(=O)c2sccc21,-5.5%,-19.0%,1.9%,-13.4,11.6%,-2.9%
NCCCC[C@H](NC(=O)[C@H](CCCN=C(N)N)NC(=O)[C@H](CO)NC(=O)[C@H](CCCN=C(N)N)NC(=O)[C@@H](N)Cc1ccc(O)cc1)C(=O)N[C@@H](Cc1ccc(O)cc1)C(=O)N[C@@H](CO)C(=O)N[C@@H](CO)C(=O)N[C@@H](Cc1c[nH]c2ccccc12)C(=O)N[C@@H](Cc1ccc(O)cc1)C(=O)O,/,-18.9%,/,/,/,4.4%
Cc1oc2cc3oc(=O)c(CC(=O)NCc4ccccc4)c(C)c3cc2c1C,8.2µM*,/,6.51µM*,/,/,/
Cc1cccc(-c2nc(CNC(=O)c3ccco3)cs2)c1,-0.2%,/,?,-23.7,?,/
CCOC(=O)CSc1nc2c([nH]c3ccccc32)c(=O)n1-c1ccc(OCC)cc1,-28.3%,/,-27.2%,/,/,/
Cc1ccc(-c2cc(C(=O)N3CC4(C)CC3CC(C)(C)C4)no2)cc1 (stereo not given),10.3µM*,/,18.4µM*,17.2,/,/
COc1ccc(N2CCN(C(=O)COCc3cc(-c4ccc5c(c4)OCO5)on3)CC2)cc1,18.4µM*!,-11.1%,?,-18.6,?,-10.7%
Cc1ccccc1-c1nc(CN2CCC(C(=O)N3CCN(c4ccccn4)CC3)CC2)c(C)o1,?,-0.5%,23.1µM*,-0.3,?,0.7%
